Cruzain inh noDet – cruzain (T. cruzi) inhibition without detergent | P25779 | purified cruzain, Z-FR-AMC fluorescence, no detergent | Potency, µM, inactives show max response, negative = inhibition, usual class: inhibitors | 200,000 compounds, 2.3% hits;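 also: plate controls were enzyme without inhibitor for no effect and buffer without enzyme for full effect; nearly all actives have a fitted effect of over 40% in size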
Target sequence (P25779 123-467 limits assumed): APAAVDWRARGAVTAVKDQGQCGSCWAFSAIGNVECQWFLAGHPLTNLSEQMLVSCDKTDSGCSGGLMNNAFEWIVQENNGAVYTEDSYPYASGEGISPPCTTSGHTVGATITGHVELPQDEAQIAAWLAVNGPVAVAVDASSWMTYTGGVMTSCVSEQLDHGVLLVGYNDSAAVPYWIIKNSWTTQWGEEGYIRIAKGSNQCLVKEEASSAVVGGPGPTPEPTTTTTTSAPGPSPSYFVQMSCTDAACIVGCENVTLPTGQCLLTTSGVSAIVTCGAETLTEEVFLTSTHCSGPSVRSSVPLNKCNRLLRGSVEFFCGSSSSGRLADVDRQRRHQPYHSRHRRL
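Detergent-free condition (0.00005% Triton X-100) in acetate buffer pH 5.5 with DTT. 1.5 nM enzyme and compound were pre-mixed 15 min, then 2 uM Z-FR-AMC substrate added; reaction progress from fluorescence change between first and third reads (60 s).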
Cruzain inh Det – cruzain (T. cruzi) inhibition with detergent; P25779; purified cruzain, Z-FR-AMC fluorescence, 0.01% Triton; Potency, µM, without a hit: max response, negative = inhibition, usual class: inhibitors; 200,000 compounds, 0.43% hits; AID 1478;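 also: plate controls were neutral wells for no effect and buffer without enzyme for full effect; nearly all actives have a fitted effect of over 40% in size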
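Detergent-containing arm of a paired screen for aggregation-based inhibition: 0.01% Triton X-100 present. Cruzain at 1.5 nM cleaved 2 uM Z-FR-AMC at pH 5.5 with 5 mM DTT; AMC fluorescence gain over 60 s measured activity.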
Numbers without * were called inactive; ? = inconclusive. This is a sample that favours compounds with a hit; in the whole collection about 2.5% have one here. Calls follow the shape of the dose curve; as a rule, active = well fitted curve in the direction sought with a large enough effect; inconclusive = small, poorly fitted or top-dose-only effect, or another doubt; inactive = no such curve, though single readings can be large; an effect the other way counts as inactive or inconclusive. Potency is read from the fitted curve at half-maximal effect.

SMILES	Cruzain inh noDet	Cruzain inh Det
COc1cc(OC)c2c(-c3cccc(-c4cccc(C)c4)c3)cc(=O)oc2c1	10µM*	0.4%
CCN(CC)c1ccc(/C=N/N(c2ccccc2)c2ccccc2)c(O)c1	?	-4.4%
COc1cccc(Nc2nnc(SCc3nc4ccccc4s3)s2)c1	-12.9%	-9.3%
CN1C(=O)c2ccccc2Sc2ccc(NC(=O)NCc3cccc(Cl)c3)cc21	?	-7.6%
CC1=CC(C)(C)N(C(=O)CN2C(=O)c3ccccc3C2=O)c2ccc(C)cc21	-6.7%	-5.4%
O=C(NC1CCCCC1)C(c1ccc(F)cc1)N(C(=O)Cc1ccsc1)c1ccc(F)cc1 (stereo unspecified)	-1.9%	7.1%
Brc1ccc(C2Nc3cccc4cccc(c34)N2)o1	7.94µM*	-12.5%
CCn1c2ccccc2c2cc(/C=N/NC(=O)c3ccccc3C)ccc21	31.6µM*	-21.5%
O=C(N/N=C/c1c[nH]c2ccccc12)c1cc(-c2ccc(-c3ccccc3)cc2)n[nH]1	7.94µM*	-6.2%
Cc1cccc(OCC(=O)NC(C)C(=O)N/N=C/c2c(OCc3ccccc3)ccc3ccccc23)c1 (stereo unspecified)	15.8µM*	0.5%
Cc1ccc(NC(=O)Cn2c(SCc3cccc(F)c3)nc3ccncc32)c(C)c1	-3.3%	-22.5%
COc1cccc(NC(=O)CSc2nc3c([nH]c4ccccc43)c(=O)n2-c2cc(C)cc(C)c2)c1	15.8µM*	0.9%
CCOC(=O)C1CCCN(c2nc3c(S(=O)(=O)c4ccc(C)c(C)c4)nnn3c3ccc(Cl)cc23)C1 (stereo unspecified)	-21.4%	-11.6%
COc1cccc(CNC(=O)c2ccc(NC(=O)N3CC(C)Sc4ccccc43)cc2)c1 (stereo unspecified)	?	-6.6%
Cc1ccc(-c2csc3nnc(SCC(=O)N4CCN(Cc5ccccc5)CC4)n23)cc1	20µM*	-6.3%
COC(=O)c1ccc(NC(=O)N2CCc3c([nH]c4ccccc34)C2c2ccc(C)cc2)cc1 (stereo unspecified)	-3.7%	1.7%
Cc1cc(C)c2oc(-c3ccc(NC(=O)c4cc(Br)ccc4Cl)cc3)nc2c1	2.51µM*	-1.3%
Cc1c(C(=O)OCc2ccccc2)[nH]c2c1C(=O)CC(c1ccc(C(C)(C)C)cc1)C2 (stereo unspecified)	-9.4%	-1.6%
CC(C)Oc1ccc(C(=O)NCC(c2ccc(N(C)C)cc2)N2CCc3ccccc32)cc1 (stereo unspecified)	?	-4.5%
O=C(CSc1nnc2scc(-c3ccccc3)n12)N1CCN(Cc2ccccc2)CC1	-9.3%	-4.8%
NC(=S)N/N=C/c1ccc2ccccc2c1	0.794µM*	2.24µM*
COc1ccc(Br)cc1C1CC(=O)N2CN(C)CSC2=C1C#N (stereo unspecified)	2.5%	-6.1%
O=C(NC1CCCCC1)C(c1ccccc1)N(C(=O)Cc1ccsc1)c1ccccc1 (stereo unspecified)	15.8µM*	4.0%
COc1ccc(/C=N/NC(=O)c2nn(-c3ccccc3)c(=O)c3c(N)scc23)cc1	20µM*	-10.4%
CC1CCN(C(=O)CSc2c(C(C)C)cnc3c2c(=O)n(C)c(=O)n3C)CC1	9.4%	7.9%
SMILES	Cruzain inh noDet	Cruzain inh Det
CCN(CC)C(=O)C(C)N(C#N)c1nc(SC)nc(N(C)C)n1 (stereo unspecified)	3.1%	0.0%
OCCN1CCN(C(=S)c2ccc(Cl)c(Cl)c2)CC1	25.1µM*	-28.4%
Cc1nc(-c2ccc(Cl)cc2)sc1CCNC(=O)c1ccco1	-8.9%	-19.7%
COc1ccc(NC(=O)CCC(=O)OC(C(=O)c2ccccc2)c2ccccc2)cc1 (stereo unspecified)	-8.4%	-11.5%
CCCCC[CH2][Hg][S]C1=C2N=CNC2NC(N)=N1 (stereo unspecified)	-6.0%	-3.0%
Cc1ccc2c(c1)c(=O)c1c3n2CCN(C(=O)CCl)C3CC1 (stereo unspecified)	-21.6%	15.8µM*
CC(C)OC(=O)/C(=C\C=C\c1ccccc1)NC(=O)c1ccccc1	-8.9%	-12.0%
CCc1ccc2[nH]c(=O)c(CN(Cc3ccc(OC)cc3)Cc3nnnn3CCOC)cc2c1	?	-3.8%
N#C/C(=C\c1cn(CCOc2ccccc2)c2ccccc12)C(=O)NCc1ccco1	0.7%	14.2%
CC(=O)Nc1cccc(NC(=O)c2ccc([N+](=O)[O-])cc2Cl)c1	4.2%	-1.6%
Cc1cccc(CSc2nc3c([nH]c4ccccc43)c(=O)n2C)c1	-14.7%	-0.4%
CCOC(=O)N1CCC(NC(=O)c2ccc3c(c2)N(Cc2ccc(F)cc2)C(=O)c2ccccc2S3=O)CC1 (stereo unspecified)	?	-1.7%
Nc1c(C(=O)c2ccccc2)sc2c1c(=O)[nH]c(=O)n2-c1ccccc1	11.4%	-7.6%
COc1ccc(-c2nc(-c3cccc(C)c3)[nH]c(=O)c2C#N)cc1	10µM*	-3.5%
CN1/C(=C\C(=O)c2cccs2)C(C)(C)c2ccccc21	9.7%	-10.2%
O=C(NCCCCCCNC(=O)ON=C1CCCCC1)ON=C1CCCCC1	4.7%	0.0%
CCOC(=O)C1=C(CS(=O)(=O)c2ccc(C(C)(C)C)cc2)NC(=O)NC1c1cccc(OC)c1 (stereo unspecified)	20.4%	-13.2%
O=C(CSc1nc(=O)[nH]c2c1CCCC2)Nc1ccc(Cl)c(Cl)c1	-8.2%	-0.7%
COc1ccc(Br)cc1C1CC(=O)N2CN(Cc3ccccc3)CSC2=C1C#N (stereo unspecified)	31.6µM*	?
CS(=O)(=O)N1CCc2cc(-c3csc(NC(=O)Cc4cccs4)n3)ccc21	20µM*	3.0%
CCOC(=O)CSc1nc(N(C)C)nc(N(C)C#N)n1	20µM*	15.8µM*
COc1cccc(-n2c(SCc3cccc(C)c3)nc3c([nH]c4ccccc43)c2=O)c1	15.8µM*	-1.5%
O=c1oc2ccc(Br)cc2cc1-c1csc(-c2ccccc2)n1	-4.6%	1.5%
CCCCCN1C(C(=O)c2ccccc2)=C(NC(C)=O)c2ccccc2S1(=O)=O	4.3%	-10.8%
O=C1NC(=O)c2c1c1c3ccccc3[nH]c1c1[nH]c3ccccc3c21	8.91µM*	-0.6%
SMILES	Cruzain inh noDet	Cruzain inh Det
CCc1ccc(NC(=O)CSc2nc3c([nH]c4ccccc43)c(=O)n2-c2ccc(C)cc2)cc1	?	-2.4%
CC1Cn2c(C(=O)NCCc3ccc(Cl)cc3)cc3cccc(c32)S1 (stereo unspecified)	-24.3%	-9.8%
CCOC(=O)c1c(C)c(-c2ccccc2)n(CC(=O)Nc2cc(OC)cc(OC)c2)c1C	-7.4%	-7.3%
Cc1ccc(-c2nnn(CC(=O)N3CCN(c4nc5ccccc5s4)CC3)n2)cc1	10µM*	12.1%
O=C(CNC(=O)c1cccc(F)c1)OCC(=O)N1CCCc2ccccc21	10µM*	11.2µM*
Cc1cc(C=O)c(C)n1-c1sc2c(c1C(=O)O)CCCC2	-1.9%	-3.0%
COc1cc(Cl)cc2c1Sc1ccccc1/C2=C/CCN(C)C	1.1%	-8.8%
Cc1ccc(-c2noc(CCC(=O)Nc3ccc(C)cn3)n2)cc1	25.1µM*	0.5%
CC(=O)NCC(=O)OCC(=O)c1ccc(C)c(C)c1	9.1%	5.3%
COC(=O)c1ccccc1NC(=O)CSc1nc(O)cc(=O)n1C1CCCC1	?	-1.6%
COc1ccc2oc(-c3ccc(C)c(NC(=O)c4ccc5c(c4)OCCO5)c3)nc2c1	3.1%	0.7%
CC(C)c1cnc2c(c1SCc1cccc(C(F)(F)F)c1)c(=O)n(C)c(=O)n2C	-0.3%	2.8%
COC(=O)c1c(-n2c(C)cc(C=O)c2C)sc2c1CCCC2	7.94µM*	4.2%

From PubChem BioAssay
